# From PubChem BioAssay
# Abeta rescue: compounds reversing amyloid beta toxicity in yeast | yeast expressing A-beta42, growth rescue, OD600, 48 h; response scale: 0% DMSO, 100% iron-clioquinol control | Potency, µM (top dose mostly 46.1 µM), hits mostly activators | 410,000 tested, 0.063% active | AID 1347071; further: potency means the concentration at half of the fitted maximal effect; nearly all actives have a fitted effect of over 55% in size
#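 Growth rescue measured by 600 nm absorbance after 48 h yeast culture at 30 C with compound. Values normalized between DMSO and an equimolar ferric chloride plus clioquinol control.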
# CCT modulator: changes cytosolic chaperonin activity | purified chaperonin ATPase assay, HTRF ADP detection, 30 min | 360,000 tested, 0.3% active | activity change, % (test concentration not listed), hits read low; in the data active means activity change below about -30%; further: on the % scale 0 is the no-effect control and ±100 the full control effect
#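 ATPase activity: ADP formed was measured by HTRF Transcreener (665/615 nm ratio) after 30 min at 37 deg C with 10 uM ATP. Compounds screened at one 76 uM concentration against 40 or 20 nM TRiC in Tris pH 7.4/KCl/MgCl2/DTT buffer.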
# aSyn rescue: alpha-synuclein toxicity inhibition in yeast; Yeast expressing alpha-synuclein, growth rescue, BacTiter-Glo, 24 h; Potency, µM (top dose mostly 46.1 µM), without a hit: at the top dose growth rescue (activation), usual class: activators; 370,000 tested, 0.14% active; AID 652106; further: potency means the concentration at half of the fitted maximal effect; % of control where 0% means no effect; nearly all actives have a fitted effect of over 65% in size
#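 Galactose-induced alpha-syn yeast (OD600=0.02, raffinose-pregrown) + pinned cpd, 24 hr, 30 deg C; growth by BacTiter-Glo luminescence. Growth restoration scores as activation.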
# MmCpn inh: inhibitors of Methanococcus maripaludis chaperonin TRiC (MmCpn) | purified Mm-Cpn ATPase, ADP Transcreener TR-FRET | Potency, µM (highest dose often 76.9 µM), for the others: at the highest dose activity, negative = inhibition, usual class: inhibitors | 330,000 tested, 0.031% active | AID 504842; further: potency means the concentration at half of the fitted maximal effect; on the % scale 0 is the no-effect control and ±100 the full control effect; nearly all actives have a fitted effect of over 80% in size
#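 ATPase read-out: TR-FRET ADP immunoassay (anti-ADP Eu cryptate vs ADP-d2), ex 320 nm, em 590/665 nm; signal drops as ADP forms. Enzyme 25 nM, ATP 10 uM, 30 min at 37°C after 10 min compound preincubation.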
# FUS suppressor: FUS proteinopathy suppression in yeast. S. cerevisiae FUS-expressing, growth rescue, OD600, 24 h. Potency, µM (highest dose often 76.6 µM), usual class: activators. 390,000 tested, 0.24% active;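 further: potency means the concentration at half of the fitted maximal effect; plate controls were DMSO vehicle for no effect and reference control for full effect; nearly all actives have a fitted effect of over 55% in size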
#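 Yeast FUS proteinopathy model; galactose-induced FUS (2%), starting OD 0.005. Cpds in dilution series, 24hr, 30C, 99% humidity. Abs 600 nm growth. Pos ctrl CP55940 (top 92uM final); neg ctrl DMSO.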
# TDP43 rescue: TDP-43 toxicity inhibition in yeast. TDP-43 expressing yeast growth rescue, BacTiter-Glo, 24 h. Potency, µM (top dose mostly 46.1 µM), inactives show at the top dose growth rescue (activation), actives largely listed as activators. 410,000 tested, 1.8% active; further: potency means the concentration at half of the fitted maximal effect; % of control where 0% means no effect; nearly all actives have a fitted effect of over 50% in size
#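 Readout is BacTiter-Glo luminescence of cell growth, so inhibitors register as activators. TDP-43-expressing yeast at OD600=0.02 in galactose medium, after raffinose pregrowth to mid-log, were incubated with compound for 24 hr at 30 deg C.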
# An asterisk follows results filed as active; i = inactive; u = inconclusive; x = no result given; [ ] = dose if it differs, or a comment. Hits are enriched below; roughly 2.3% of the tested compounds scored in any of these assays. Unless noted, the call rests on the fitted dose curve; in most records, active means well fitted curve in the direction sought with a large enough effect; inconclusive means small, poorly fitted or top-dose-only effect, or another doubt; inactive means no such curve, though single readings can be large; an effect the other way counts as inactive or inconclusive.
SMILES,Abeta rescue,CCT modulator,aSyn rescue,MmCpn inh,FUS suppressor,TDP43 rescue
Cc1cc(Br)c(NC(=O)COC(=O)C2CCCCC2)c(Br)c1,i,0,0%,-5%,i,16µM*
N#Cc1cccc(C(=O)OCC(=O)NC(=O)NC2CCCCC2)c1,i,-42*,4%,0%,i,5%
CCOC(=O)Cc1csc(NC(=O)CC)n1,i,-6,-9%,3%,i,-7%
COC(=O)[C@]12C[C@H](CC(=O)NCCCCc3ccccc3)C(=O)N(Cc3ccc4c(c3)OCO4)C1=C[C@H](C(C)C)O[C@@H]2C1CC1,x,x,x,x,8.9µM*,x
COC(=O)[C@]12C[C@H](CC(=O)NCC34CC5CC(CC(C5)C3)C4)C(=O)N(Cc3cccc4ccccc34)C1=C[C@H](C(C)C)O[C@@H]2C1CC1,x,x,x,x,i,x
CN(C)c1nc(-c2ccccn2)nnc1-c1ccccc1,i,2,u,1%,i,26%
CCN(CC)c1ccc(/C=C2\C=Cc3ccccc32)cc1,x,x,2%,x,x,x
COc1ccc(-n2c(-c3cnccn3)n[nH]c2=S)cc1,i,-9,3.5µM*,0%,i,-19%
CC1CC(C)CN(C(=O)/C=C/c2ccc([N+](=O)[O-])s2)C1 (configuration not stated),i,-1,1%,-1%,i,22µM*
COC(=O)[C@]12C[C@H](CC(=O)NCCC(C)C)C(=O)N(Cc3ccco3)C1=C[C@H](C1CCCC1)O[C@@H]2C,x,x,x,x,i,x
COc1ccccc1C(=O)NNC(=O)C(=O)Nc1cccc(Cl)c1C,i,0,-52%,1%,i,11µM*
COC(=O)c1ccccc1NC(=O)CCC(=O)N1CC(C)Oc2ccc(C)cc21 (configuration not stated),i,0,3%,-1%,i,18µM*
O=C(Nc1ccc(Cl)cc1Cl)c1cc(S(=O)(=O)N2CCC3(CC2)OCCO3)ccc1F,i,x,x,x,i,12%
O=C(C1CCN(S(=O)(=O)c2cccc3cccnc23)CC1)N1CCN(c2ccccn2)CC1,i,-1,-15%,0%,i,14%
Cc1nnc(SCCC(=O)Nc2nc(-c3ccccc3)ns2)s1,i,2,x,x,i,u
CN1C(=O)/C(=C/c2cccc(Cl)c2)Sc2ccc(C(=O)N3CCOCC3)cc21,i,-2,16%,0%,i,20µM*
CCN1C(=O)[C@H]2[C@@H](c3ccc(-c4ccccc4)cc3)N3CCC[C@@]3(C(=O)OC)[C@H]2C1=O,u,2,1%,2%,u,35µM*
CCCCNS(=O)(=O)CC1NCCc2ccccc21 (configuration not stated),x,x,x,x,i,x
CC(=O)N1c2ccc(S(=O)(=O)N3CCC(C(=O)N4CCN(c5ccc(Cl)cc5)CC4)CC3)cc2CC1C (configuration not stated),i,-1,-2%,3%,u,5%
CC1(C)CC(=O)N(CC(=O)N2CCN(c3ccc(F)cc3)CC2)c2ccccc2S1(=O)=O,x,x,x,x,i,x
CCC1Nc2ncnc(N3CCc4ccccc4C3)c2N(Cc2ccc(Br)cc2)C1=O (configuration not stated),i,-1,u,x,u,35µM*
C[C@@H]1C[C@H]2[C@@H]3CCC4=CC(=O)C=C[C@]4(C)[C@@]3(F)C(O)C[C@]2(C)[C@@]1(O)C(=O)CO (some centres not stated),x,x,0%,x,x,x
CC(=O)Nc1ccc(-c2csc(Nc3cc(C)ccn3)n2)cc1,i,0,-23%,-1%,i,16µM*
COC(=O)c1cc(-c2c(C)noc2C)c(=O)n2c1CCC2,x,x,x,x,i,x
Cc1ccc(C2OC34CCCCCC3C(C#N)(C(=N)O4)C2(C#N)C#N)cc1 (configuration not stated),i,1,-30%,0%,i,1.3µM*
SMILES,Abeta rescue,CCT modulator,aSyn rescue,MmCpn inh,FUS suppressor,TDP43 rescue
O=C(Nc1cccc(C(F)(F)F)c1)c1sc(Cl)nc1C(F)(F)F,10µM*,0,-23%,0%,i,13µM*
O=C(CSc1nc2ccccc2o1)NCc1ccc2c(c1)OCO2,i,-1,0%,-1%,i,14µM*
O=C(COC(=O)Cc1c[nH]c2ccccc12)Nc1cc(S(=O)(=O)N2CCOCC2)ccc1Cl,i,-3,1%,1%,35µM*,10%
CC(/C=N/NC(=O)c1cc(C(C)C)[nH]n1)=C\c1ccccc1,i,-1,4µM*,-1%,i,17%
Cc1cccc(-c2nnc(-c3ccc(N)cc3)o2)c1,i,1,8%,-7%,i,8.9µM*
Cc1cccc(N2CCN(C(=O)c3ccc4nc[nH]c4c3)CC2)c1C,i,-6,-5%,0%,i,15%
COc1ccc(C2=CC(=O)CC(c3ccc(OC)cc3)C2)cc1 (configuration not stated),i,-1,14%,-2%,i,25µM*
COc1ccc(-c2cc(-c3nnc(SCC(=O)Nc4cccc(Cl)c4C)n3N)[nH]n2)cc1,x,x,x,x,i,x
Cc1nc(N2CCC(C)CC2)c2c(C)c(C(=O)Nc3ccc4c(c3)OCCO4)sc2n1,i,1,3%,-3%,i,7.1µM*
CC1(C)CC(=O)C(Sc2ccc(Br)cc2)=C(O)C1,i,-4,25%,-2%,i,13µM*
CC(=NNC(=S)N1CC2CCC(CC2)C1)c1cnccn1,i,-2,-81%,x,x,u
CCc1ccc(Nc2ncnc3nc[nH]c23)cc1,i,0,-5%,0%,i,-20%
Cc1cccc(Cl)c1-n1nnnc1C1(C)CSCC(=O)N1Cc1ccc(F)cc1 (configuration not stated),x,x,x,x,i,x
Cc1oc2c(C)c3oc(=O)c(CCC(=O)N4CCCCC4)c(C)c3cc2c1C,i,x,x,x,i,3%
COc1ccc(C(=O)O/N=C(\N)c2ccccc2Cl)cc1OC,i,1,-15%,-2%,i,u
CC(=O)N1N=C(c2cccc(Cl)c2)OC1c1cccc([N+](=O)[O-])c1 (configuration not stated),i,0,3%,-2%,i,16µM*
O=C(NN=Cc1cccc(OCc2ccccc2)c1)c1cc(-c2ccc(Cl)cc2)n[nH]1,x,x,x,x,i,x
O=S(=O)(NCCSCc1c(Cl)cccc1Cl)c1ccc2c(c1)OCCO2,i,1,6%,-1%,i,35µM*
Cc1ccc(C)c(OCc2nc3ccc(S(=O)(=O)Nc4c(C)n(C)n(-c5ccccc5)c4=O)cc3[nH]2)c1,i,-2,8%,-1%,35µM*,-5%[0.397 µM]
O=C(NCc1ccc(Cl)cc1)c1ccc(CSCc2cccc(Cl)c2)o1,i,x,x,x,i,u
COc1cc(-c2nc3ccccc3s2)ccc1O,i,-2,-10%,-26%,i,18%
Cc1c(NS(=O)(=O)c2cccs2)cccc1-c1nc2cccnc2s1,x,-2,u,u,i,22µM*
Cc1ccccc1OCC(=O)N/N=C/c1ccc([N+](=O)[O-])o1,i,3,5%,1%,i,11%
C[C@@H]1Cc2cc(O)cc(O)c2C(=O)O1,x,x,x,x,i,x
CCCCCCCCN1C(=O)[C@H](CC(=O)N2CCOCC2)C[C@@]2(C(=O)OCC)CCCC=C12,i,1,20%,x,11µM*,22%
CCc1ccccc1NC(=O)c1ccc(F)c(S(=O)(=O)N2CCN(c3ccccc3OC)CC2)c1,8.9µM*,x,x,x,u,23%
